A selection: hits, their analogues and other compounds. The true share with any hit is near 7%.
PLK1 PBD block: qHTS for Inhibitors of PLK1-PDB (polo-like kinase 1 - polo-box domain): Primary Screen. hit rate 2.8% among 360,000. Serine/threonine-protein kinase PLK1 (Homo sapiens), P53350. Plk1 PBD binding of FITC phosphopeptide, fluorescence polarization. Potency, µM, for the others: max response, negative = inhibition, usual class: inhibitors. AID 720504, 2013; also: potency is read from the fitted curve at half-maximal effect; series mostly up to about 57 µM; % is scaled to controls: 0 for no effect and ±100 for the full control effect; nearly all actives have a fitted effect of over 65% in size
KAT2A inh: qHTS Assay for Inhibitors of GCN5L2; GCN5L2 HAT assay, ThioGlo1 CoA-SH fluorescence; Potency, µM (series often up to 58.9 µM), for the others: at the top dose activity change, negative = inhibition, most hits filed as inhibitors; hit rate 0.21% among 390,000; AID 504327, 2011; also: potency is read from the fitted curve at half-maximal effect; % is scaled to controls: 0 for no effect and ±100 for the full control effect
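qHTS, 1536-well. 20nM enzyme, pH 7.5 HEPES/EDTA/Tween-20 buffer; 15 min compound preinc., RT. Start: 75uM H3(1-25), 70uM AcCoA, 50uM ThioGlo1. Read Ex340/Em540 at t=0 (autofluorescence flag) and t=20 min.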
PI5P4K alpha inh: qHTS for Inhibitors of phosphatidylinositol 5-phosphate 4-kinase (PI5P4K) | max response, % | PI5P4Kalpha enzyme, ADP-Glo luminescence, 60 min; hits give low values | AID 652105, 2013 | hit rate 1.2% among 330,000 | Phosphatidylinositol 5-phosphate 4-kinase type-2 alpha (Homo sapiens), P48426; active = max response of -50% or lower; inconclusive = between -30% and -50%; inactive = -30% or higher; also: value at the top dose of about 77 µM; % is scaled to controls: 0 for no effect and ±100 for the full control effect
Target sequence (P48426 whole entry, looked up): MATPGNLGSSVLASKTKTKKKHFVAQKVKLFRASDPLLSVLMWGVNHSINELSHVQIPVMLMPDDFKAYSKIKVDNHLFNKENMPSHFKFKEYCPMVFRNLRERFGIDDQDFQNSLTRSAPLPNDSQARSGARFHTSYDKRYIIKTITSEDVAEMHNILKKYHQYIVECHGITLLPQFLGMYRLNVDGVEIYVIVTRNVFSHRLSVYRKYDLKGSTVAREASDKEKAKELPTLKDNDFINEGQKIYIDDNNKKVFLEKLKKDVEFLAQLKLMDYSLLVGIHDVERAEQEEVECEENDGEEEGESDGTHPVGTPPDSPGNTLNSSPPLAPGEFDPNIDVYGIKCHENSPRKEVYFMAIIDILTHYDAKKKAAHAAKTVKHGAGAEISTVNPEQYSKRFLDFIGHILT
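Reactions run in 0.038 M HEPES pH 7.4, 0.28 mM EGTA, 0.1% CHAPS and 5% DMSO, with PI5P4Kalpha, substrate, compound and 5 microM ATP final, one hour at room temperature. Readout is ADP-Glo luminescence.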
JMJD2A Tudor inh: qHTS Assay for Inhibitors of JMJD2A-Tudor Domain. Lysine-specific demethylase 4A (Homo sapiens), O75164. hit rate 4.4% among 390,000. AID 504339, 2011. Potency, µM (highest dose often 114 µM), without a hit: at the highest dose activity change, negative = inhibition, hits mostly inhibitors. AlphaScreen JMJD2A-Tudor / H3K4me3 peptide binding; also: potency is read from the fitted curve at half-maximal effect; % is scaled to controls: 0 for no effect and ±100 for the full control effect; nearly all actives have a fitted effect of over 50% in size
HP1b binding inh: HTS for Inhibitors of HP1-beta Chromodomain Interactions with Methylated Histone Tails | Chromobox protein homolog 1 (Homo sapiens), P83916 | AlphaScreen HP1-beta / biotin-H3K9me3 peptide binding | Potency, µM (series often up to 114 µM), without a hit: at the highest dose activity change, negative = inhibition, actives largely listed as inhibitors | hit rate 0.56% among 390,000; also: potency is read from the fitted curve at half-maximal effect; nearly all actives have a fitted effect of over 70% in size
Target sequence (P83916 whole entry, looked up): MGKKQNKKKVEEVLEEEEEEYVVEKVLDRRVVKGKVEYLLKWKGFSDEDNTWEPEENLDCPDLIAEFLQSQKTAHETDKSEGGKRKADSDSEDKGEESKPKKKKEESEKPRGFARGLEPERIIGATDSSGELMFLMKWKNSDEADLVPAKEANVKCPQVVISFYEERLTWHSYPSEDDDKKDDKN
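Compound inhibition of the preformed complex between 50 nM HP1-beta and 50 nM biotinylated H3K9me3 peptide was read by AlphaScreen. Buffer was PBS pH 7.4 with 0.01% Tween-20. Incubations ran 30 min at room temperature, with 10 ug/mL donor/acceptor beads.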
BAZ2B inh: qHTS Assay for Inhibitors of BAZ2B | AlphaScreen BAZ2B-H3K14Ac peptide displacement | Potency, µM (highest dose often 114 µM), for the others: at the top dose activity change, negative = inhibition, most hits filed as inhibitors | hit rate 4.4% among 360,000 | AID 504333, 2011; also: potency is read from the fitted curve at half-maximal effect; % is scaled to controls: 0 for no effect and ±100 for the full control effect; nearly all actives have a fitted effect of over 60% in size
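Protein-peptide AlphaScreen: BAZ2B 50 nM, b-H3K14Ac 50 nM, 1x PBS pH 7.4 + 0.01% Tween-20. Preincubation 30 min RT; cpd 30 min RT (top 110 uM); beads 20 min RT, light-protected.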
An asterisk follows results filed as active; ? = inconclusive; · = not tested or not shown; ! = repeats disagree; [ ] = dose if it differs, or a comment. Unless noted, calls follow the shape of the dose curve; as a rule, active = well fitted curve in the direction sought with a large enough effect; inconclusive = small, poorly fitted or top-dose-only effect, or another doubt; inactive = no such curve, though single readings can be large; an effect the other way counts as inactive or inconclusive.

SMILES	PLK1 PBD block	KAT2A inh	PI5P4K alpha inh	JMJD2A Tudor inh	HP1b binding inh	BAZ2B inh
O=Cc1ccc2oc3nc4n(c(=O)c3c(=O)c2c1)CCCS4	?	?	-73*	?	?	56µM*
Cc1ccc2c(Cl)cc(Cl)c(OCC(=O)N3CCCC3)c2n1	27µM*	-1%	-4	-13%	-14%	·
CC12CCC(=O)N1C(C(=O)NNC(=O)c1ccc(Br)cc1)CS2 (stereo not drawn)	-6%	-1%	-6	-2%	29%	-1%
Clc1ncnc2[nH]ccc12	-14%	·	6	-10%	28%[57 µM]	·
CCC1(c2ccccc2)NC(=O)N(CC(=O)NC2CCCCCC2)C1=O (stereo not drawn)	-2%	-1%	3	3%	41%	·
CC(=O)/C(C#N)=C1\NC(=O)C(Cc2ccccc2Cl)S1 (stereo not drawn)	?	-2%	?	?	22%	?
CCOC(=O)N1CCc2c(sc(NCc3sccc3C)c2C(=O)Nc2ccc(OC)cc2OC)C1	·	-15%	·	?	-2%	?
NC(=O)c1ccccc1OCC(=O)N1CCC(Cc2ccccc2)CC1	0%	-3%	0	-9%	41%	-4%
c1ccc(CCNCCCOc2cccc3ccccc23)cc1	-14%	-2%	18	40µM*	-31%	-35%
C=Cc1ccc(Cn2c(=O)cc(C)c3c(C)nn(-c4ccccc4)c32)cc1	·	-8%	·	38%	121%	19%
COc1ccccc1NS(=O)(=O)c1cc(NC(=O)CNC(=O)c2ccccc2)ccc1C	-13%	-6%	6	-22%[57.1 µM]	14%	-8%
CC(C)N(CC#CCC(O)(c1ccccc1)c1ccccc1)C(C)C	0%	2%	-5	-17%	5%	4%
CCc1ccc2c(c1)NC(=O)C2(C)Cc1ccc(F)cc1 (stereo not drawn)	-2%	·	-21	·	·	·
CCOc1ccc(OCC)c(NC(=O)CN2CCN(CC)CC2)c1	5%	4%	-7	0.89µM*	?	?
CCN1CCCc2cc(CN(CCN3CCOCC3)C(=S)Nc3cc(F)cc(F)c3)ccc21	-9%	-8%	4	35µM*	?	10µM*
Cc1ccc(Cc2cnc(NC(=O)c3ccco3)s2)cc1	-5%	-5%	·	-29%	4%	-27%
CCOC(=O)c1c(C)[nH]c(C)c1S(=O)(=O)NCc1cc(C)ccc1C	-9%	-3%	1	?	17%	50µM*
OC1CCN(Cc2ccc3ccccc3c2)CC1	3%	1%	5	3.5µM*	?	?
O=S(=O)(c1ccc2c(c1)OCCO2)N1CCN(S(=O)(=O)c2ccc(F)c(F)c2F)CC1	·	·	·	-10%	·	·
Nc1ccc(N2CCOCC2)c(Cl)c1	24µM*	2%	7	-7%[11.4 µM]	-28%	-37%
Nc1n[nH]c(N)c1N=Nc1cccc(C(F)(F)F)c1	6%	?	-2	?	-1%	40µM*
CCC(=O)Nc1sc(C(=O)Nc2ccccc2F)c(C)c1C(=O)OC	3%	-3%	2	1%	32%	-6%
O=C(Nc1nnc([C@H]2C[C@H](O)[C@@H](CO)O2)s1)Nc1ccccc1C(F)(F)F	-8%	·	-8	·	·	·
CC1(C)CC(NC(=O)c2ccc(Cl)c(S(=O)(=O)N(Cc3ccccc3)c3ccccc3)c2)CC(C)(C)N1	-5%	0%	7	?	?	-2%
COc1ccc(S(=O)(=O)NCc2ccccn2)cc1NC(=O)c1ccc(Cl)cc1	-6%	-2%	-13	3.5µM*	-24%	-7%
SMILES	PLK1 PBD block	KAT2A inh	PI5P4K alpha inh	JMJD2A Tudor inh	HP1b binding inh	BAZ2B inh
Cn1c2c(c(=O)[nH]c1=O)C(c1ccc(O)cc1)C1=C(N2)c2ccccc2C1=O (stereo not drawn)	?	-20%	-11	50µM*	35µM*	2%
CCOC(=O)C(C(=O)Nc1cccc(C)n1)C1CCCCC1 (stereo not drawn)	-4%	1%	-4	-3%	64%	-5%
CCOc1ccc(NC(=O)CCC(=O)c2ccc(Br)cc2)cc1	21µM*	-17%	7	-26%	0%	-38%
CC(=O)N(\C=C/C=C/C=C1\Sc2ccccc2C1=O)c1ccccc1	?	?	-66*	7.9µM*	13µM*	7.1µM*
CC(Nc1nc(N2CCNCC2)nc2ccccc12)c1ccccc1 (stereo not drawn)	-7%	-3%	?	-32%	-14%	0%
C=C(C)CC(Nc1ccc(OC)cc1)c1ccco1 (stereo not drawn)	-2%	-7%	1	3%	38%	50µM*
Cc1ccc(N(CC(=O)NCCc2ccccc2)S(=O)(=O)N(C)C)cc1	·	-5%	·	-17%	20%	-1%
COc1ccc(NS(=O)(=O)c2cccc(C(=O)NN=Cc3cc(Br)c(O)c(Br)c3)c2)cc1	?	-14%	-50*	-27%	-3%[57 µM]	·
CN(C)/C=C/C(=O)c1cc(F)cc(C(F)(F)F)c1	1%	-3%	-5	-15%	-3%	-14%
CC(=O)Nc1ccccc1Sc1ccccc1	-1%	2%	·	2%	27%	1%
COC(=O)c1ccc(-c2ccc(C(c3c(C)[nH][nH]c3=O)c3c(C)[nH][nH]c3=O)o2)cc1	12µM*	-21%	?	32µM*	-26%	8.9µM*
O=C(CCOc1ccccc1)Nc1ccnn1C1CCN(Cc2ccc(F)cc2)CC1	-6%	3%	6	-12%	24%	-24%
CC1S/C(=N/N=C2CCCCC2)NC1=O (stereo not drawn)	-4%	25%	3	?	44%	50µM*
CSCCC(NC(=O)c1ccccc1)C(=O)OCC(=O)Nc1ccc(C)c(Cl)c1 (stereo not drawn)	21µM*	-16%	-10	-89%[57.1 µM]	?	13%
Cc1ccc2oc(C(=O)N(Cc3ccncc3)CC3CCCO3)c(C)c2c1 (stereo not drawn)	-9%	-10%	0	-9%	24%	-19%
COc1ccc(C(=O)/C=C/C(=O)N(CC(=O)NCCC(C)C)Cc2cccs2)c(O)c1	34µM*	1%	-14	-18%	-16%	-21%
CC(=O)N1CCc2cc(Br)cc(S(=O)(=O)N3CCC(C(=O)Nc4cccc(C)c4C)CC3)c21	·	-7%	·	-15%	24%	-31%
CC(=O)Nc1nnc(-c2c(-c3ccccc3Cl)noc2C)o1	3%	-1%	-2	18µM*	15%	?
CCCC(=O)OC1=C(C(C)=O)N(Cc2ccccc2)S(=O)(=O)c2ccccc21	·	-6%	·	?	15%	?

Compound activity from PubChem BioAssay.
